# Measurements as given in the supplement of paper PMC9023506.
# Counter-ions that a name gives are not always drawn.
# Tested on: Danio rerio larvae (5 dpf)
# Experiment: habituation to 1-s acoustic pulses, difference vs DMSO (percentage points (treated minus DMSO)); higher = more of the behaviour than the DMSO vehicle control
# Settings: 10 µM; exposure time: 3 h pre-incubation + 3 h imaging
# Method: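 5-dpf wild-type zebrafish larvae were imaged in 96-well plates. They were treated with 190 Tocris FDA-approved drugs at 10 µM (1 µl/ml DMSO) for 3 h before and 3 h during imaging at 28.5 °C, 48 larvae per drug. Automated image analysis gave % time moving and optomotor responses. Values are drug group mean minus DMSO vehicle mean (n=844), in percentage points, for 10 behaviours.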
row,Structure (SMILES),habituation to 1-s acoustic pulses
1,OCCN1C[C@H](O)[C@@H](O)[C@H](O)[C@H]1CO [Miglitol],0.997
2,Cc1nc(Nc2ncc(C(=O)Nc3c(C)cccc3Cl)s2)cc(N2CCN(CCO)CC2)n1 [Dasatinib],-0.705
3,CCC(=O)O[C@]1(C(=O)SCF)[C@H](C)C[C@H]2[C@@H]3C[C@H](F)C4=CC(=O)C=C[C@]4(C)[C@@]3(F)[C@@H](O)C[C@@]21C [Fluticasone propionate],3.04
4,NS(=O)(=O)Cc1noc2ccccc12 [Zonisamide],-0.0674
5,COCCCOc1cc(C[C@@H](C[C@H](N)[C@@H](O)C[C@H](C(=O)NCC(C)(C)C(N)=O)C(C)C)C(C)C)ccc1OC [Aliskiren hemifumarate],7.12
6,C[C@]12CC[C@@H]3c4ccc(O)cc4C[C@@H](CCCCCCCCC[S+]([O-])CCCC(F)(F)C(F)(F)F)[C@H]3[C@@H]1CC[C@@H]2O (stereo not given in full),-2.82
7,O=C(Nc1c(Cl)cncc1Cl)c1ccc(OC(F)F)c(OCC2CC2)c1 [Roflumilast],-1.13
8,C[C@H](Cc1cc2c(c(C(N)=O)c1)N(CCCO)CC2)NCCOc1ccccc1OCC(F)(F)F [Silodosin],7.97
9,O=c1[nH]c(=O)n([C@H]2C[C@H](O)[C@@H](CO)O2)cc1C(F)(F)F [Trifluorothymidine],4.64
10,COc1c(C)c2c(c(O)c1C/C=C(\C)CCC(=O)O)C(=O)OC2 [Mycophenolic acid],1.78
11,O=C(O[C@@H]1C[C@@H]2C[C@H]3C[C@H](C1)N2CC3=O)c1c[nH]c2ccccc12 [Dolasetron mesylate],2.06
12,CNC(=O)c1cc(Oc2ccc(NC(=O)Nc3ccc(Cl)c(C(F)(F)F)c3)cc2)ccn1 [Sorafenib],-8.29
13,CN1CCC[C@@H]1Cc1c[nH]c2ccc(CCS(=O)(=O)c3ccccc3)cc12 [Eletriptan hydrobromide],10.1
14,CC(C)C(=O)Nc1ccc([N+](=O)[O-])c(C(F)(F)F)c1 [Flutamide],-15.5
15,CN1CCN2c3ncccc3Cc3ccccc3C2C1 (stereo not given) [Mirtazapine],-2.79
16,O=C(O)c1cc(/N=N/c2ccc(S(=O)(=O)Nc3ccccn3)cc2)ccc1O [Sulfasalazine],0.389
17,NS(=O)(=O)c1cc(C(=O)O)c(NCc2ccco2)cc1Cl [Furosemide],1.08
18,CCOC(=O)C1=C(COCCN)NC(C)=C(C(=O)OC)C1c1ccccc1Cl (stereo not given) [Amlodipine besylate],-2.17
19,COc1cccc2c1C(=O)c1c(O)c3c(c(O)c1C2=O)C[C@@](O)(C(=O)CO)C[C@@H]3O[C@H]1C[C@H](N)[C@H](O)[C@H](C)O1 [Doxorubicin hydrochloride],3.26
20,CC(C)N(CCCCOCC(=O)NS(C)(=O)=O)c1cnc(-c2ccccc2)c(-c2ccccc2)n1 [Selexipag],-0.45

row,Structure (SMILES),habituation to 1-s acoustic pulses
1,CCCCC(=O)N(Cc1ccc(-c2ccccc2-c2nnn[nH]2)cc1)[C@H](C(=O)O)C(C)C [Valsartan],2.82
2,CN(CCOc1ccc(CC2SC(=O)NC2=O)cc1)c1ccccn1 (stereo not given) [Rosiglitazone],0.476
3,CNCc1ccc(-c2[nH]c3cc(F)cc4c3c2CCNC4=O)cc1 [Rucaparib camsylate],4.21
4,CC[C@H]1OC(=O)[C@H](C)[C@@H](O[C@H]2C[C@@](C)(OC)[C@@H](O)[C@H](C)O2)[C@H](C)[C@@H](O[C@@H]2O[C@H](C)C[C@H](N(C)C)[C@H]2O)[C@](C)(O)C[C@@H](C)CN(C)[C@H](C)[C@@H](O)[C@]1(C)O [Azithromycin],4.52
5,COc1c(C)c2c(c(O)c1C/C=C(\C)CCC(=O)OCCN1CCOCC1)C(=O)OC2 [Mycophenolate mofetil],0.172
6,CCOC(=O)[C@H](CCc1ccccc1)N[C@@H](C)C(=O)N1[C@H](C(=O)O)C[C@@H]2CCC[C@@H]21 [Ramipril],-1.94
7,Nc1cccc2c1CN(C1CCC(=O)NC1=O)C2=O (stereo not given) [Lenalidomide],-1.09
8,CN/C(=N\CCSCc1nc[nH]c1C)NC#N [Cimetidine],5.48
9,CC(C)C(=O)OCC(=O)[C@@]12O[C@H](C3CCCCC3)O[C@@H]1C[C@H]1[C@@H]3CCC4=CC(=O)C=C[C@]4(C)[C@H]3[C@@H](O)C[C@@]12C [Ciclesonide],-1.43
10,Nc1nc2c(ncn2COCCO)c(=O)[nH]1 [Acyclovir],1.89
11,O=C1CCc2ccc(OCCCCN3CCN(c4cccc(Cl)c4Cl)CC3)cc2N1 [Aripiprazole],-5.72
12,C=C1[C@H](CO)[C@@H](O)C[C@@H]1n1cnc2c(=O)[nH]c(N)nc21 [Entecavir],3.17
13,CCOc1cc(CC(=O)N[C@@H](CC(C)C)c2ccccc2N2CCCCC2)ccc1C(=O)O [Repaglinide],-8.43
14,Cc1ccccc1C(=O)Nc1ccc(C(=O)N2CCCC(O)c3cc(Cl)ccc32)c(C)c1 (stereo not given) [Tolvaptan],1.17
15,CCCCC1=NC2(CCCC2)C(=O)N1Cc1ccc(-c2ccccc2-c2nnn[nH]2)cc1 [Irbesartan],1.51
16,CC(C)[C@H]1CC[C@H](C(=O)N[C@H](Cc2ccccc2)C(=O)O)CC1 [Nateglinide],0.774
17,CC(=O)NC[C@H]1CN(c2ccc(N3CCOCC3)c(F)c2)C(=O)O1 [Linezolid],-2.78
18,COc1cc2nc(N3CCN(C(=O)C4COc5ccccc5O4)CC3)nc(N)c2cc1OC (stereo not given) [Doxazosin mesylate],-2.28
19,CN(C)C(=N)NC(=N)N [Metformin hydrochloride],0.867
20,C[C@@H]1C[C@H]2[C@@H]3CCC4=CC(=O)C=C[C@]4(C)[C@@]3(F)[C@@H](O)C[C@]2(C)[C@@]1(O)C(=O)CO [Dexamethasone],2.44
